Structures are written as SMILES. A number with no mark means an inactive call. Records with an inconclusive call do not appear. Calls of active or inactive are those of the source. Unless noted, calls follow the shape of the dose curve; as a rule, active = well fitted curve in the direction sought with a large enough effect in the repeat runs; inconclusive = weak or mixed curves; inactive = no such curve, though single readings can be large; an effect the other way counts as inactive or inconclusive.

The nature of assay [1]: Caspase-3/7 induction in HepG2 cells by small molecules, qHTS assay (AID 1346978). Also: nearly all actives have a fitted effect of over 15% in size. The gist of the method:
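Caspase-3/7 induction was measured by Caspase-Glo 3/7 luminescence (30 min, room temperature) after a 17 hr compound exposure of wild-type HepG2 cells seeded at 2,000 per well and pre-incubated 5 hr.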
A general note: Quantitative high-throughput screening tests each substance at several concentrations.

A short description of assay [2]: Caspase-3/7 induction in CHO-K1 cells by small molecules, qHTS cell viability counter screen (AID 1346979). Also: nearly all actives have a fitted effect of over 35% in size. Also: potency is read from the fitted curve at half-maximal effect. The gist of the method:
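Multiplexed with Caspase-Glo 3/7 in CHO-K1 cells, this counter screen added CellTiter-Fluor after 16hr of compound exposure and recorded fluorescence 1hr later.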

A short description of assay [3]: Caspase-3/7 induction in CHO-K1 cells by small molecules, qHTS assay (AID 1346980). Also: nearly all actives have a fitted effect of over 15% in size. The procedure, abridged: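 Luminescent Caspase-Glo 3/7 read (30min, room temperature) quantified apoptosis induction. Cells were wild-type CHO-K1, treated with compound for 17hr at 37 C and 5% CO2.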
A short description of assay [4]: Caspase-3/7 induction in HepG2 cells by small molecules, qHTS cell viability counter screen (AID 1346981). Also: series mostly up to about 92 µM; nearly all actives have a fitted effect of over 30% in size. The gist of the method: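 Wild-type HepG2 cells (2,000/well) were allowed to settle for 5 hr at 37 C, 5% CO2, then dosed with compounds in DMSO by pin transfer. After 16 hr at 37 C, CellTiter-Fluor was added and fluorescence read 1 hr later.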
For assay [5], the target named is Acetylcholinesterase (Homo sapiens) (UniProt P22303). Briefly: Acetylcholinesterase (AChE) small molecule antagonists: colormetric cell-based qHTS assay (AID 1347395; calls by dose curve; also: nearly all actives have a fitted effect of over 30% in size; also: potency is read from the fitted curve at half-maximal effect). The gist of the method: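 In this cell-based qHTS, attached SH-SY5Y cells were treated with test chemicals for 30 min, after which acetylthiocholine hydrolysis was followed by DTNB colour development over 90 min at 37 C.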
Chain of Acetylcholinesterase (Homo sapiens) (P22303 whole entry, looked up): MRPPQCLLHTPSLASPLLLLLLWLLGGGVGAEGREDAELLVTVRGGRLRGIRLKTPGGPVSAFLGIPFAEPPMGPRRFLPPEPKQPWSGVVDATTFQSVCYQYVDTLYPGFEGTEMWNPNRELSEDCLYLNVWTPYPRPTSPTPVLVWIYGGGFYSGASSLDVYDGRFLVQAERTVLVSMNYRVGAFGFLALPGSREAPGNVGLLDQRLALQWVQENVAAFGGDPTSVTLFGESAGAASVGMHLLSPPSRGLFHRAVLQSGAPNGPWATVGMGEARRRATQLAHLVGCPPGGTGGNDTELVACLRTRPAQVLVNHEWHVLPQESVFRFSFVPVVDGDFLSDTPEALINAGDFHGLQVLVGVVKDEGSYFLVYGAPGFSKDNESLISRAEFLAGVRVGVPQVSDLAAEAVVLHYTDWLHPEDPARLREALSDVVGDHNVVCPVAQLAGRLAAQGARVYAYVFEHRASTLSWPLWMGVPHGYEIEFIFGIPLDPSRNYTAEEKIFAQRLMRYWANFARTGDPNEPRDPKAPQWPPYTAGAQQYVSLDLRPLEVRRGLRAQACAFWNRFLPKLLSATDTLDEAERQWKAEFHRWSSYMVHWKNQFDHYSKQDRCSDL

Assay [6] shares this target. Put plainly: Acetylcholinesterase (AChE) small molecule antagonists: enzyme-based qHTS assay (AID 1347397; calls by dose curve; also: nearly all actives have a fitted effect of over 55% in size; also: potency is read from the fitted curve at half-maximal effect). The conditions noted are these: Potency: AChE enzyme activity inhibition. The procedure, abridged:
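Absorbance-based detection of thiocholine with DTNB served as the read-out. Recombinant human AChE was exposed to compound for 30 min at RT before a 10 min RT incubation with acetylthiocholine.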

Assay [7] has the same target. Briefly: Acetylcholinesterase (AChE) small molecule antagonists: fluorescence cell-based qHTS assay (AID 1347398; calls by dose curve; also: nearly all actives have a fitted effect of over 50% in size; also: potency is read from the fitted curve at half-maximal effect). To be noted: Potency: AChE activity. The gist of the method: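 Fluorimetric cell-based assay: intact SH-SY5Y cells, 30 min compound preincubation at 37 C, acetylthiocholine substrate with thiol probe Thiolite Green, 40 min RT development, fluorescence 490/520 nm.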

The target is the same in assay [8]. Briefly: Acetylcholinesterase (AChE) small molecule antagonists: enzyme-based qHTS assay with human liver microsomes (AID 1347399; calls by dose curve; also: nearly all actives have a fitted effect of over 60% in size; also: potency is read from the fitted curve at half-maximal effect). The conditions noted are these: Potency: qHTS inhibition. The gist of the method:
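Recombinant human AChE (50 mU/mL in the enzyme mix) and human liver microsomes (0.25 mg/mL final) were preincubated with compound and NADPH (0.25 mg/mL final) for 30 min at 37 C. Acetylthiocholine/DTNB was then added; thiocholine was read colorimetrically after 10 min at room temperature.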

The target of assay [9] is Cytochrome P450 2D6 (Homo sapiens) (UniProt P10635). Briefly: Cytochrome P450 Family 2 Subfamily D Member 6 (CYP2D6) small molecule antagonists: luciferase reporter qHTS assay (AID 1671196). Also: nearly all actives have a fitted effect of over 50% in size. Also: potency is read from the fitted curve at half-maximal effect. The procedure, abridged:
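CYP2D6 enzyme–substrate mix was held with compound for 10 min at room temperature, then NADPH regeneration solution was added and the reaction ran 1 h at room temperature. Luciferin product was detected by luminescence after 20 min with detection reagent.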

Assay [10] concerns the target Cytochrome P450 2C9 (Homo sapiens) (UniProt P11712). Briefly: Cytochrome P450 Family 2 Subfamily C Member 9 (CYP2C9) small molecule antagonists: luciferase reporter qHTS assay (AID 1671198). Also: nearly all actives have a fitted effect of over 50% in size. Also: potency is read from the fitted curve at half-maximal effect. The procedure, abridged: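 Enzyme-substrate mix preincubated with compound 10 min at room temperature; reaction started with NADPH regeneration solution, 1 h 37C. Luminescent luciferin product read after 20 min detection reagent.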
(A reporter such as luciferase makes a cellular process visible.)

Assay [11] concerns the target Cytochrome P450 1A2 (Homo sapiens) (UniProt P05177). Briefly: Cytochrome P450 Family 1 Subfamily A Member 2 (CYP1A2) small molecule antagonists: luciferase reporter qHTS assay (AID 1671199). Also: nearly all actives have a fitted effect of over 50% in size. Also: potency is read from the fitted curve at half-maximal effect. The procedure, abridged:
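Human CYP1A2 activity measured with a P450-Glo proluciferin substrate; compounds in DMSO preincubated 10 min at room temperature with enzyme-substrate mix, then NADPH regeneration system added for 1 h. Luciferin detection reagent, 20 min, luminescence read.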

Assay [12] addresses Voltage-gated inwardly rectifying potassium channel KCNH2 (Homo sapiens) (UniProt Q12809). Put plainly: Human Ether-a-go-go-Related Gene (hERG) channel small molecule antagonists: fluorescence cell-based qHTS assay (AID 1671200). Also: nearly all actives have a fitted effect of over 50% in size. Also: potency is read from the fitted curve at half-maximal effect. The gist of the method: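 Cell line hERG-U2OS; dye FluxOR II, 1 h RT dark; Tl+ stimulus; ex 480/em 540 nm, read each second for 2 min.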
(hERG is a cardiac potassium channel; its block is linked to QT prolongation.)

Assay [13] concerns the target Cytochrome P450 3A4 (Homo sapiens) (UniProt P08684). Put plainly: Cytochrome P450 Family 3 Subfamily A Member 4 (CYP3A4) small molecule antagonists: luciferase reporter qHTS assay (AID 1671201). Also: nearly all actives have a fitted effect of over 50% in size. Also: potency is read from the fitted curve at half-maximal effect. The procedure, abridged:
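Room-temperature assay throughout: 10 min compound–enzyme/substrate preincubation, 1 h reaction after NADPH regeneration solution, 20 min detection. Luciferin formed from proluciferin substrate is quantified by luminescence.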

Assay [14] concerns the target Nuclear receptor subfamily 1 group I member 2 (Homo sapiens) (UniProt O75469). Put plainly: Human pregnane X receptor (PXR) small molecule agonists, qHTS assay (AID 1346982). Also: nearly all actives have a fitted effect of over 35% in size. Also: potency is read from the fitted curve at half-maximal effect. The gist of the method: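 PXR-Luc HepG2 cells (CYP3A4 promoter-driven luciferase) were seeded in medium with 5% charcoal-stripped FBS, left 5 hr at 37 C, then exposed to compounds in DMSO for 24 hr. Luminescence was read after ONE-Glo addition.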

In assay [15] the target is Cytochrome P450 2C19 (Homo sapiens) (UniProt P33261). Briefly: Cytochrome P450 Family 2 Subfamily C Member 19 (CYP2C19) small molecule antagonists: luciferase reporter qHTS assay (AID 1671197). Also: nearly all actives have a fitted effect of over 65% in size. Also: potency is read from the fitted curve at half-maximal effect. The gist of the method:
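Inhibition of CYP2C19 was scored from loss of luminescence in a P450-Glo proluciferin substrate assay, NADPH-started and run 1 h at 37C, with ketoconazole as positive control.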

Assay [16] concerns the target Nuclear receptor subfamily 1 group I member 2 (Rattus norvegicus) (UniProt Q9R1A7). Briefly: Rat pregnane X receptor (rPXR) activation by small molecules, qHTS assay (AID 1346983). Also: nearly all actives have a fitted effect of over 20% in size. To be noted: rPXR luciferase reporter cells, One-Glo luminescence, 24 h; max activation: active compounds read high. The gist of the method:
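Luminescent readout (One-Glo luciferase, 30 min room temperature) followed 24 hr compound treatment at 37 C of rPXR cells plated 2,000 per well and preincubated 5hr; qHTS format with compounds delivered in DMSO.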

Assay [17] addresses Nuclear receptor subfamily 1 group I member 2 (Homo sapiens) (UniProt O75469). Put plainly: CYP3A4 induction through human pregnane X receptor (PXR) by small molecules, qHTS assay (AID 1346984). Also: nearly all actives have a fitted effect of over 40% in size. Also: potency is read from the fitted curve at half-maximal effect. The gist of the method:
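DPX-2 cells (HepG2 co-transfected with PXR and CYP3A4 promoter-luciferase) treated with compounds 24 h at 37C; luciferin-IPA CYP3A4 substrate 3uM final added for 3 h, then One-Glo; luminescence read. qHTS format.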

The target is the same in assay [18]. Briefly: Human pregnane X receptor (PXR) activation by small molecules, qHTS assay (AID 1346985). Also: nearly all actives have a fitted effect of over 40% in size. The gist of the method:
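DPX-2 cells (HepG2 co-transfected with a PXR response element and a CYP3A4-promoter luciferase construct) were seeded at 2,000 per well, rested 5 hr at 37C, then exposed to DMSO-dissolved compounds for 24 hr. Activation was read as luciferase luminescence.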
% is scaled to controls: 0 for no effect and ±100 for the full control effect.

Chain of Voltage-gated inwardly rectifying potassium channel KCNH2 (Homo sapiens) (Q12809 whole entry, looked up): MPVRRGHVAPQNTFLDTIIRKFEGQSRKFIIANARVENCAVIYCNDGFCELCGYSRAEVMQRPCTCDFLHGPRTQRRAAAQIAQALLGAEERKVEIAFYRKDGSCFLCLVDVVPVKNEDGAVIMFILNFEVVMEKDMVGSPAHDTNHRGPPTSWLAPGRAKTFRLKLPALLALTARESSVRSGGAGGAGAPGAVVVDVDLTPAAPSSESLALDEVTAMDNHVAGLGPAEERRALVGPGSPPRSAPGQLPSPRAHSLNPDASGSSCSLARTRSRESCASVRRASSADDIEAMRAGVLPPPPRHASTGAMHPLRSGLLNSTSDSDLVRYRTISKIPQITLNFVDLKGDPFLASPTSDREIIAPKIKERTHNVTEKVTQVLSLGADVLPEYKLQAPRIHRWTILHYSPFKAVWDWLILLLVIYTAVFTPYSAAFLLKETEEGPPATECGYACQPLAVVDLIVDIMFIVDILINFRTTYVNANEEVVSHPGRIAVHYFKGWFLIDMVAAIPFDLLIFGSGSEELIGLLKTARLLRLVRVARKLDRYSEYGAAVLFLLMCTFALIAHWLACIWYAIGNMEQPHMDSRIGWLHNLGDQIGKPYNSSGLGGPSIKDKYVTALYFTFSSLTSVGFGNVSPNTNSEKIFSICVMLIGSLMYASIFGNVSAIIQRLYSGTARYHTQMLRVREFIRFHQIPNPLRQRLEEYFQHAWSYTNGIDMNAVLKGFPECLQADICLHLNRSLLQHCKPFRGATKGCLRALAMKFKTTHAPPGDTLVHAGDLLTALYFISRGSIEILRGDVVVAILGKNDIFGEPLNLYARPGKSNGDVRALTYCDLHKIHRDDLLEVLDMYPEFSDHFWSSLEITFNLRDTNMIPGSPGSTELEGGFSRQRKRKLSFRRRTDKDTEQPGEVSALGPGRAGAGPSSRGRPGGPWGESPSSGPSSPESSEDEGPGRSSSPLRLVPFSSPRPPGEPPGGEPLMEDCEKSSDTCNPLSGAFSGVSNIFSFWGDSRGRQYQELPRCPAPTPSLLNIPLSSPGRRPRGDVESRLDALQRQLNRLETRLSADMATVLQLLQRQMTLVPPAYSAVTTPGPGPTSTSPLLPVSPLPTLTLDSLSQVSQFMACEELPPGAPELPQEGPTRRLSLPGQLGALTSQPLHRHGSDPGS
Chain of Cytochrome P450 2D6 (Homo sapiens) (P10635 whole entry, looked up): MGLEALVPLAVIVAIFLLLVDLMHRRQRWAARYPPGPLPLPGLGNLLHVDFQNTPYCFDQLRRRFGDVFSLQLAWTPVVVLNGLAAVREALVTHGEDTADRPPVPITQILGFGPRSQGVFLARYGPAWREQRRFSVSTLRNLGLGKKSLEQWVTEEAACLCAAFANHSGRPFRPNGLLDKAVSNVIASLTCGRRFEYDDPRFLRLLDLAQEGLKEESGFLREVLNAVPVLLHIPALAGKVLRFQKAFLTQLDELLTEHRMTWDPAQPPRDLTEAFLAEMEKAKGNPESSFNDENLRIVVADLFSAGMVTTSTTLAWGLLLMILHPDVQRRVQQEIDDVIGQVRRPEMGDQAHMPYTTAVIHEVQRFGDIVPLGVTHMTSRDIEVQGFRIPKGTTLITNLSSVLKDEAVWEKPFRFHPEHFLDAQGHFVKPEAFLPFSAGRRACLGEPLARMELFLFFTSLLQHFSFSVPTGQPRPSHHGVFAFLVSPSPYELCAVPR
Chain of Cytochrome P450 2C19 (Homo sapiens) (P33261 whole entry, looked up): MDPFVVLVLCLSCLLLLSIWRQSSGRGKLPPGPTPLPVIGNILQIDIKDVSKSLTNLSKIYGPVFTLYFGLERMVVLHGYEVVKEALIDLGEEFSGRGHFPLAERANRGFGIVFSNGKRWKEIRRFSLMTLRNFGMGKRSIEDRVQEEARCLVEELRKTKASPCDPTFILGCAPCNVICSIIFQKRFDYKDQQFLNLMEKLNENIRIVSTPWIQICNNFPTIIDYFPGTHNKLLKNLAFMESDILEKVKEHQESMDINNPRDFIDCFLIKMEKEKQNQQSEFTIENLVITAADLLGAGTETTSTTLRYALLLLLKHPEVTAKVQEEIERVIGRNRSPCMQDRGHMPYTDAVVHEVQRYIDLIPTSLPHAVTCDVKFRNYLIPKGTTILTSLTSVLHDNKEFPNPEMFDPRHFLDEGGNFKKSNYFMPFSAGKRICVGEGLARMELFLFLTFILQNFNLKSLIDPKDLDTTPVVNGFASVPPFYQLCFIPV
Chain of Cytochrome P450 1A2 (Homo sapiens) (P05177 whole entry, looked up): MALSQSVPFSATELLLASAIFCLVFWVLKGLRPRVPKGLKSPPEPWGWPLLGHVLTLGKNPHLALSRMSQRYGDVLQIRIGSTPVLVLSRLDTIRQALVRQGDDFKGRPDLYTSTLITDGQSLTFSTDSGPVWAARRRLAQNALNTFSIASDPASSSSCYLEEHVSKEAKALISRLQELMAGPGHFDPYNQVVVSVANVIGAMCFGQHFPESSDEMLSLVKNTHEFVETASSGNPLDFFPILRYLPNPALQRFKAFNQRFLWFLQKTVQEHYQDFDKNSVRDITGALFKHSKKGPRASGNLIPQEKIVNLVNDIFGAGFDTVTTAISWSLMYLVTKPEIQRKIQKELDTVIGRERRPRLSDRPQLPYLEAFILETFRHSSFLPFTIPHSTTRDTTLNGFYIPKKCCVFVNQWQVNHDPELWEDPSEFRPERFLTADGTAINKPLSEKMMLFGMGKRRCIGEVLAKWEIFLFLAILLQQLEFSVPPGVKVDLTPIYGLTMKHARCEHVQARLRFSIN
Chain of Nuclear receptor subfamily 1 group I member 2 (Homo sapiens) (O75469 whole entry, looked up): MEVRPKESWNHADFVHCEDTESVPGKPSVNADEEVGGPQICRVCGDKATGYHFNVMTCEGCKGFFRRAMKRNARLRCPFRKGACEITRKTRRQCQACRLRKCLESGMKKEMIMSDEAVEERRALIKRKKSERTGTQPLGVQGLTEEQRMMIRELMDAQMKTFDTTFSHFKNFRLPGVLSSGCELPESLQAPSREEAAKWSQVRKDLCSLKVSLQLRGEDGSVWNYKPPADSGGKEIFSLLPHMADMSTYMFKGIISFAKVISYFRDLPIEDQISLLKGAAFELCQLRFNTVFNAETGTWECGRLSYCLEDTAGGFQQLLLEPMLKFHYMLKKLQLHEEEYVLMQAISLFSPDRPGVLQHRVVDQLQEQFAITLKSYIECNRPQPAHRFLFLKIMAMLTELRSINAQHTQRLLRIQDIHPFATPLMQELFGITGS
Chain of Cytochrome P450 2C9 (Homo sapiens) (P11712 whole entry, looked up): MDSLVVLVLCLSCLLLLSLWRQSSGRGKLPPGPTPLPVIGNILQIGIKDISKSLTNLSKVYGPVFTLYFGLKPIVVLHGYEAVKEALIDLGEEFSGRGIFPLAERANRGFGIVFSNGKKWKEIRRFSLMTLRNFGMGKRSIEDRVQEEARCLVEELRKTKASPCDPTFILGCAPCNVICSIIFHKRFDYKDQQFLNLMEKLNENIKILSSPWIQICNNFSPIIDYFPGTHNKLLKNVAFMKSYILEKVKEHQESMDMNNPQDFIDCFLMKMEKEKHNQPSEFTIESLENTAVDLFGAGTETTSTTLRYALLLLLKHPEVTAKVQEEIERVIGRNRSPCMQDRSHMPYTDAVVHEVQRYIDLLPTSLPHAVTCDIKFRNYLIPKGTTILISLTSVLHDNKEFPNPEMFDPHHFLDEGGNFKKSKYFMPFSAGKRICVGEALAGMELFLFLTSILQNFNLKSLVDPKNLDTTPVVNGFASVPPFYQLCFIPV
Chain of Cytochrome P450 3A4 (Homo sapiens) (P08684 whole entry, looked up): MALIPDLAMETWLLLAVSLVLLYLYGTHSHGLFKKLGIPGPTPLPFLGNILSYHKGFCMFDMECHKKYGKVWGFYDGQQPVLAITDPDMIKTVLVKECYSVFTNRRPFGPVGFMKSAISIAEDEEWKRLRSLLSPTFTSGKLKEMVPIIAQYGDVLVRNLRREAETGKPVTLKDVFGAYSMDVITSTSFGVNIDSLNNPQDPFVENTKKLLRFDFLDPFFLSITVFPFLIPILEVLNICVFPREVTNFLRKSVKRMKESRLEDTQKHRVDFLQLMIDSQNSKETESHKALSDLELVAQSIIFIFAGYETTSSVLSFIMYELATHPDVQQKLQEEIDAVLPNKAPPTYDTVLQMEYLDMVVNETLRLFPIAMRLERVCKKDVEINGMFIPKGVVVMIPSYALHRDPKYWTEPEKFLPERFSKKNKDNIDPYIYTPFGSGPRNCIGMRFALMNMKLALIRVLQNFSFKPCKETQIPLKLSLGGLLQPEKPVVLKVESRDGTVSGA

Turning to `NS(=O)(=O)C(F)(F)C(F)(F)C(F)(F)C(F)(F)C(F)(F)C(F)(F)C(F)(F)C(F)(F)F`, the Potency result in assay [1], in assay [2], in [3], in assay [4], in assay [5] and in assay [6] was “inactive” each time. The Potency entry in [7], in assay [8], in [9], in assay [11], in assay [12] and in [13] was “inactive” each time. Moreover, the Potency in [10] was 0.633 µM (active).

On to `CC(C)(OO)c1ccccc1`, for which the Potency entry in assay [1], in [2], in [3], in [14], in assay [5] and in assay [6] was “inactive” throughout. The Potency entry in assay [7], in [8], in assay [9] and in assay [12] was “inactive” each time. Also, the Potency in [15] was 35.6 µM (active); in assay [10], 39.9 µM (active); in assay [11], 25.2 µM (active).

For `CCOP(=S)(OCC)SCSCC`, the Potency result in [1], in assay [2], in assay [3], in [4], in [14] and in assay [6] was “inactive” throughout. The Potency result in assay [8] and in assay [12] was “inactive” throughout. Also, the Potency is 20 µM (active) in assay [15], 35.6 µM (active) in [10], 22.4 µM (active) in assay [11] and 6.33 µM (active) in [13].

Consider `C=CC(=O)OC`, for which the Potency entry in assay [1], in assay [2], in [3], in [4] and in assay [12] was “inactive” in each case.

Take `Clc1ccc(C(OCCN2CCCCC2)c2ccccc2)cc1` (stereo not drawn): the Potency result in assay [1], in assay [2], in assay [3], in [14], in assay [18] and in assay [5] was “inactive” in each case. Further, the Potency entry in assay [6], in assay [7], in [8] and in assay [10] was “inactive” throughout. Further, in assay [16], the max activation is -3.11%. In addition, the Potency in assay [17] is 12.6 µM (active); in [9], 0.174 µM (active); in assay [15] it was 24.5 µM (active); in [12], 0.601 µM (active).

`CCOc1ccc(C(C)(C)COCc2cccc(Oc3ccccc3)c2)cc1`: the Potency entry in assay [1], in assay [2], in assay [3], in assay [4], in assay [5] and in assay [6] was “inactive” throughout. Besides, the Potency result in assay [7], in assay [8], in assay [12] and in assay [13] was “inactive” throughout. In addition, the Potency in assay [9] was 35.6 µM (active); in [15], 17.8 µM (active); in assay [10], 6.33 µM (active).

In the case of `CCOP(=S)(OCC)SCn1nnc2ccccc2c1=O`, the Potency entry in [1], in assay [3] and in [12] was “inactive” throughout. Besides, the Potency in assay [2] is 68.6 µM (active); in assay [14], 6.86 µM (active); in assay [5] it was 12.6 µM (active); in assay [6], 35.6 µM (active); in assay [7] it was 5.64 µM (active); in assay [8], 0.252 µM (active). For the same compound, the Potency is 35.6 µM (active) in [9]; 0.356 µM (active) in assay [15]; 0.633 µM (active) in assay [10]; 35.6 µM (active) in assay [11]; 1.59 µM (active) in [13].

For the compound `COCC(C)N(C(=O)CCl)c1c(C)csc1C` (stereo not drawn), the Potency entry in assay [1], in [3], in [4], in [14], in assay [17] and in [18] was “inactive” in each case. In addition, the Potency entry in assay [5], in assay [6], in [7], in assay [8], in assay [9] and in [12] was “inactive” throughout. Besides, the Potency entry in assay [13] is “inactive”. Also, the max activation in assay [16] was -3.61%. Besides, the results for the Potency in assay [15] and in [10] were 6.33 µM (active) and 7.96 µM (active), respectively.

Consider `C=CC(=O)OCC(C)C`, for which the Potency entry in assay [1], in assay [2], in [3], in [5], in [7] and in [8] was “inactive” each time. The Potency entry in assay [9], in assay [15], in [10], in assay [12] and in [13] was “inactive” in each case. In addition, in [14], the Potency is 48.2 µM (active).
